Data on 44 molecules can be found in paper PMC4336329 (PLoS ONE, 2015).

About 14,000 (4.5%) of roughly 310,000 compounds showed an effect of 50% or more. The effect is printed as a negative number. Shown is part of a subset that was picked to be rich in strong results.
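Further: peak tail current of the secondary pulse compared with the same well before compound.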

The target of the assay is human ether-à-go-go-related gene (hERG) potassium channel (human, UniProt Q12809). The experiment in a line: primary screen, population patch clamp on CHO cells stably expressing hERG; higher = less effect of the substance.
Sequence of human ether-à-go-go-related gene (hERG) potassium channel (Q12809 whole entry, looked up): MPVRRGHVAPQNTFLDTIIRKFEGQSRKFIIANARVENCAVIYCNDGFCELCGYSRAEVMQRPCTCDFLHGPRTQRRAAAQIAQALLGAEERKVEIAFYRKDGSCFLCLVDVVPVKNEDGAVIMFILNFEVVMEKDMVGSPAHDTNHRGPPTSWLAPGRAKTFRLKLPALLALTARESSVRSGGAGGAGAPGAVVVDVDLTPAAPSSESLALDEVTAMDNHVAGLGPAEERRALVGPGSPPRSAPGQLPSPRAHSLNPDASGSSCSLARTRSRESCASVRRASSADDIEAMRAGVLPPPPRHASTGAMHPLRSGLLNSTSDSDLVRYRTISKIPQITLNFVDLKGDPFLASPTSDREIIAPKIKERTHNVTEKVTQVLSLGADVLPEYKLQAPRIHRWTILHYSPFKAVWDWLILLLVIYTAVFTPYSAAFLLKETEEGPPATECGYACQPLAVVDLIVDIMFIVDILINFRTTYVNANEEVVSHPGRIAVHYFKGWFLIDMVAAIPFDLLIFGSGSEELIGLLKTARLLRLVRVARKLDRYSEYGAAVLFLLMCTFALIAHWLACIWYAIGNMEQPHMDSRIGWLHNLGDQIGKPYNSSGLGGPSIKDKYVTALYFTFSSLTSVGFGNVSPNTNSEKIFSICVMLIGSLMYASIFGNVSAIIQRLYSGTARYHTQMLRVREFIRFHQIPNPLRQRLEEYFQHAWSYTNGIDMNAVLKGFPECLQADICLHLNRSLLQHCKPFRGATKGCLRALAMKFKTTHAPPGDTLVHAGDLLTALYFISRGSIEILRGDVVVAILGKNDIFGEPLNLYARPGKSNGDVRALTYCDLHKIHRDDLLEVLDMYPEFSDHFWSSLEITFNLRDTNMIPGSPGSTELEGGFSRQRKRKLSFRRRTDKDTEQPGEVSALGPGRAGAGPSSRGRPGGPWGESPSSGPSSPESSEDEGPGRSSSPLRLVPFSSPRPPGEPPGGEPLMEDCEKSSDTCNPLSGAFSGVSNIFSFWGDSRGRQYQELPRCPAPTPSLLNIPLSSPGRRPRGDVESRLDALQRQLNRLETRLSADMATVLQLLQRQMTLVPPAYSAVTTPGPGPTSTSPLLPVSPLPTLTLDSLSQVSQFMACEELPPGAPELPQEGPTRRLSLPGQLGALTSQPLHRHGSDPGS
In the case of `Cc1ccc(S(=O)(=O)Oc2ccc(C(c3c(C)[nH][nH]c3=O)c3c(C)[nH][nH]c3=O)cc2)cc1`, the “hERG current change (%, negative = inhibition) at 10uM” value is -1.83%.

Consider `COc1ccc2cc([C@@H](C)C(=O)[O-])ccc2c1.[Na+]`, for which the “hERG current change (%, negative = inhibition) at 10uM” value came out at -2.41%.

Consider `O=C1CSC(c2ccccc2)N1c1ccc(F)cc1F` (centres unmarked), for which the “hERG current change (%, negative = inhibition) at 10uM” value was 4.37%.

Regarding `O=C(Nc1ccccc1-c1nnn(CC(=O)N2CCc3ccccc3C2)n1)C1CCC1`, the “hERG current change (%, negative = inhibition) at 10uM” value was -52.8%.

Regarding `CCOC(=O)N1CCN(C(=O)c2ccc(CS(=O)(=O)c3ccc(OC)cc3)o2)CC1`, the “hERG current change (%, negative = inhibition) at 10uM” value is listed as -16%.

Regarding `CCOc1ccc(C(=O)C[n+]2ccc(C(=O)NCc3ccccc3)cc2)cc1.[Br-]`, the “hERG current change (%, negative = inhibition) at 10uM” value is reported as -36%.

Consider `CC(=O)O.Cc1ccc(C2C(C(=O)c3cccs3)=C(O)C(=O)N2c2ccc(S(N)(=O)=O)cc2)cc1` (centres unmarked), for which the “hERG current change (%, negative = inhibition) at 10uM” value is recorded as 16.5%.

Consider `O=C(c1ccc(Oc2ccc(Cl)cc2)c([N+](=O)[O-])c1)N1CCCC1`, for which the “hERG current change (%, negative = inhibition) at 10uM” value was -63%.

Take `CCCOc1cccc(C(=O)N2CCN(C(=O)C3CCCO3)CC2)c1` (centres unmarked): the “hERG current change (%, negative = inhibition) at 10uM” value is on record as 7.15%.

As for `COc1cccc(CNC(=O)CCC2CCCN(c3cc(C)nc(N4CCCC4)n3)C2)c1` (centres unmarked), the “hERG current change (%, negative = inhibition) at 10uM” value is on record as -75%.

`CCN(C(=S)Nc1ccc(C(C)=O)cc1)C1CCCCC1`: the “hERG current change (%, negative = inhibition) at 10uM” value was found to be 3.5%.

Take `CC(=O)N1CCOc2ccc(S(=O)(=O)N3CCCCC3)cc21`: the “hERG current change (%, negative = inhibition) at 10uM” value amounted to 11.6%.

Take `COc1cccc(C(O)Cc2nc3ccccc3n2C)c1OC` (centres unmarked): the “hERG current change (%, negative = inhibition) at 10uM” value is given as 23.7%.

As for `Cc1ccc(CN2CCC(n3nccc3NC(=O)C3CCOC3)CC2)cc1` (centres unmarked), the “hERG current change (%, negative = inhibition) at 10uM” value is recorded as -26.8%.

With `COc1ccc(CCNC(=O)c2ccc(Cl)c(S(=O)(=O)N3CCCCCC3)c2)cc1`, the “hERG current change (%, negative = inhibition) at 10uM” value is on record as -34.2%.

As to `O=C(NC1CCS(=O)(=O)C1)c1ccc(S(=O)(=O)N2CCCCC2)cc1` (centres unmarked), the “hERG current change (%, negative = inhibition) at 10uM” value is listed as 1.86%.

For the molecule `Cc1ccc(-n2ncc(C(=O)Nc3cc(Cl)ccc3C)c2C2CCNCC2)cc1C.Cl`, the “hERG current change (%, negative = inhibition) at 10uM” value was found to be -35.1%.

Turning to `FC(F)(F)c1cccc(Cc2noc(CN3CCC(N4CCCCC4)CC3)n2)c1`, the “hERG current change (%, negative = inhibition) at 10uM” value is -74.7%.

For `Cc1c(C(=O)N2CCOCC2)c(S(=O)(=O)N2CCN(c3ccc(Cl)cc3)CC2)c(C)n1C`, the “hERG current change (%, negative = inhibition) at 10uM” value came to -37.6%.

On to `O=C(Nc1ccnn1C1CCN(C(=O)c2cc(Cl)ccc2F)CC1)C1CCOC1` (centres unmarked), for which the “hERG current change (%, negative = inhibition) at 10uM” value was determined as 23.6%.

Take `O=C(O/N=C(/c1ccccc1)c1ccncc1)c1ccccc1[N+](=O)[O-]`: the “hERG current change (%, negative = inhibition) at 10uM” value was -14%.

Consider `COc1ccc(S(=O)(=O)NC2CC(C)(C)NC(C)(C)C2)c2ccccc12`, for which the “hERG current change (%, negative = inhibition) at 10uM” value is given as 6.47%.

Consider `CC(=O)c1cccc(NC(=O)C2CCN(C(=O)c3ccccc3Cl)CC2)c1`, for which the “hERG current change (%, negative = inhibition) at 10uM” value was -0.359%.

Turning to `O=C(CCSCCc1ccccn1)Nc1nccs1`, the “hERG current change (%, negative = inhibition) at 10uM” value is given as 30.1%.

For the molecule `CN(C)CCN(C(=O)C1=COCCO1)c1nc2ccc(Cl)cc2s1.Cl`, the “hERG current change (%, negative = inhibition) at 10uM” value was -73.1%.

For `COC(=O)c1cc2c(ccn2-c2ccc(F)cc2)n1CC(=O)C(C)(C)C`, the “hERG current change (%, negative = inhibition) at 10uM” value was 14.3%.

Regarding `O=c1c2cc(Cl)ccc2nc(-c2ccccc2Cl)n1O`, the “hERG current change (%, negative = inhibition) at 10uM” value is on record as 16.4%.

Regarding `CCCCN(C(=O)c1ccc2ccccc2c1)c1c(N)n(CCCC)c(=O)[nH]c1=O`, the “hERG current change (%, negative = inhibition) at 10uM” value was found to be 8.11%.

On to `CC(C)CN(C(=O)COC(=O)c1ccc2c(c1)OCCO2)c1c(N)n(Cc2ccccc2)c(=O)[nH]c1=O`, for which the “hERG current change (%, negative = inhibition) at 10uM” value is 5.66%.

For `CC1CCCC(C)N1NC(=S)Nc1ccc(OC(F)F)cc1` (centres unmarked), the “hERG current change (%, negative = inhibition) at 10uM” value is given as -68.3%.

As to `CC(C)CCNC(=O)CN(Cc1cccs1)C(=O)CCC(=O)Nc1nccs1`, the “hERG current change (%, negative = inhibition) at 10uM” value came to -10.6%.

Regarding `CC(C)CN(CCNC(=O)CC1Oc2ccccc2NC1=O)CC(C)C` (centres unmarked), the “hERG current change (%, negative = inhibition) at 10uM” value is -27.7%.

With `COc1ccc(CN2C(=O)c3cccnc3C2=O)cc1S(=O)(=O)NC1CCCCC1C` (centres unmarked), the “hERG current change (%, negative = inhibition) at 10uM” value came to 10.8%.

As to `COc1ccccc1OCC(=O)NCCSCc1ccc(Cl)cc1`, the “hERG current change (%, negative = inhibition) at 10uM” value is listed as -45%.

Regarding `COc1ccc(C2CC(c3ccccc3)=NN2C(=O)CCC(=O)O)cc1` (centres unmarked), the “hERG current change (%, negative = inhibition) at 10uM” value is listed as 8.77%.

`CCc1ccc(CN(C)C(=O)C2CCC(=O)N(CCc3ccc(OC)cc3)C2)nc1` (centres unmarked): the “hERG current change (%, negative = inhibition) at 10uM” value is reported as -79.9%.

Consider `Cc1ccc(CN(C)c2nc(-c3cccnc3)nc3ccccc23)o1`, for which the “hERG current change (%, negative = inhibition) at 10uM” value was 12.7%.

In the case of `CCCCCCC(O)(CCN1CCCCC1)c1ccccc1.Cl` (centres unmarked), the “hERG current change (%, negative = inhibition) at 10uM” value is listed as -70.3%.

As for `CCN(CC)c1nc(N)c([N+](=O)[O-])c(NCCO)n1`, the “hERG current change (%, negative = inhibition) at 10uM” value came out at 12.1%.

As to `COc1ccc(C2=NS(=O)(=O)N(C)C(C(=O)Nc3ccc4c(c3)OCO4)=C2)cc1`, the “hERG current change (%, negative = inhibition) at 10uM” value is given as -4.37%.

For `Cc1ccn2c(=O)c(NC(=O)c3ccc(Br)o3)c(C)nc2c1`, the “hERG current change (%, negative = inhibition) at 10uM” value is reported as 8.18%.

As for `COc1ccc(-n2c(=O)c3ccccc3n(CC(=O)NCC3CCCO3)c2=O)cc1` (centres unmarked), the “hERG current change (%, negative = inhibition) at 10uM” value is given as 13.4%.

On to `CC(C)Cc1nc(N2CCN(C(=O)c3ccccc3)CC2)c(C#N)c2c1CCC2`, for which the “hERG current change (%, negative = inhibition) at 10uM” value was -24.1%.

In the case of `CCCC1CCC(=C(C#N)C(N)=O)CC1` (centres unmarked), the “hERG current change (%, negative = inhibition) at 10uM” value was -32.8%.
